Measurements: PubChem BioAssay AID1159580 (chemical genetic matrix, 2015)
The whole screen tested about 5,500 compounds, of which about 2,000 (36%) were called active. Roughly 18% stayed inconclusive and do not appear here. Cut-off read from the data, not from the text of the source: active = normalized growth mostly below about 0.91 (no sharp cut-off); inconclusive = no clear call, values can overlap the other calls; inactive = mostly above about 0.92. The list shows a part of the results.

Test: chemical genetic growth profiling, strain panel (AID 1159580);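 note: tested at 20 µM; growth read once vehicle control cultures reached saturation at 30 °C; 1 = growth at the plate median or of vehicle wells; lower values mean less growth of the strain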
Conditions: growth OD

Measured: normalized growth

COc1cc(C/C=C/c2ccccc2)c(OC)cc1O
inactive: S. cerevisiae deletion strains, locus YJR066W, strain TOR1, active compounds read low 0.989 | S. cerevisiae deletion strains, locus YJR075W, strain HOC1, active compounds read low 0.935 | S. cerevisiae deletion strains, locus YKL009W, strain mrt4, active compounds read low 1.01 | S. cerevisiae deletion strains, locus YKL068W, active compounds read low 0.954 | S. cerevisiae deletion strains, locus YKL085W, strain MDH1 (second series), active compounds read low 0.965 | S. cerevisiae deletion strains, locus YKL085W, strain MDH1, active compounds read low 0.965 | S. cerevisiae deletion strains, locus YKL160W, strain elf1, active compounds read low 0.95 | S. cerevisiae deletion strains, locus YKR001C, strain vps1, active compounds read low 0.969 | S. cerevisiae deletion strains, locus YKR026C, strain gcn3, active compounds read low 0.956 | S. cerevisiae deletion strains, locus YKR091W, strain srl3, active compounds read low 0.954 | S. cerevisiae deletion strains, locus YLL001W, strain dnm1, active compounds read low 0.926 | S. cerevisiae deletion strains, locus YLL026W, active compounds read low 0.962 | S. cerevisiae deletion strains, locus YLL041C, strain sdh2, active compounds read low 0.949 | S. cerevisiae deletion strains, locus YLR027C, strain aat2, active compounds read low 0.942 | S. cerevisiae deletion strains, locus YLR039C, strain RIC1, active compounds read low 0.91 | S. cerevisiae deletion strains, locus YLR058C, strain SHM2, active compounds read low 0.987 | S. cerevisiae deletion strains, locus YLR102C, strain apc9, active compounds read low 0.964 | S. cerevisiae deletion strains, locus YLR113W, strain HOG1, active compounds read low 1.01 | S. cerevisiae deletion strains, locus YLR221C, strain rsa3, active compounds read low 1 | S. cerevisiae deletion strains, locus YLR258W, strain gsy2, active compounds read low 0.943 | S. cerevisiae deletion strains, locus YLR262C, strain YPT6 (second series), active compounds read low 0.95 | S. cerevisiae deletion strains, locus YLR262C, strain YPT6, active compounds read low 0.967 | S. cerevisiae deletion strains, locus YLR268W, strain sec22, active compounds read low 1 | S. cerevisiae deletion strains, locus YLR320W, strain mms22, active compounds read low 0.982 | S. cerevisiae deletion strains, locus YLR330W, strain CHS5, active compounds read low 0.964 | S. cerevisiae deletion strains, locus YLR342W, strain FKS1 (second series), active compounds read low 1.05 | S. cerevisiae deletion strains, locus YLR342W, strain FKS1, active compounds read low 0.949 | S. cerevisiae deletion strains, locus YLR357W, strain rsc2, active compounds read low 0.883 | S. cerevisiae deletion strains, locus YLR370C, strain arc18, active compounds read low 0.965 | S. cerevisiae deletion strains, locus YLR384C, strain iki3, active compounds read low 0.98 | S. cerevisiae deletion strains, locus YLR418C, strain cdc73, active compounds read low 0.883 | S. cerevisiae deletion strains, locus YML016C, strain PPZ1, active compounds read low 0.963 | S. cerevisiae deletion strains, locus YML032C, strain rad52, active compounds read low 1.02 | S. cerevisiae deletion strains, locus YML120C, strain ndi1, active compounds read low 0.922 | S. cerevisiae deletion strains, locus YML124C, strain tub3, active compounds read low 0.941 | S. cerevisiae deletion strains, locus YMR058W, strain fet3, active compounds read low 0.923 | S. cerevisiae deletion strains, locus YMR078C, strain ctf18, active compounds read low 0.956 | S. cerevisiae deletion strains, locus YMR125W, strain sto1, active compounds read low 0.898 | S. cerevisiae deletion strains, locus YMR129W, active compounds read low 0.96 | S. cerevisiae deletion strains, locus YMR205C, strain PFK2, active compounds read low 0.914 | S. cerevisiae deletion strains, locus YMR223W, strain ubp8, active compounds read low 0.983 | S. cerevisiae deletion strains, locus YMR231W, strain pep5, active compounds read low 0.978 | S. cerevisiae deletion strains, locus YMR307W, strain GAS1, active compounds read low 1.04 | S. cerevisiae deletion strains, locus YNL067W, strain RPL9B, active compounds read low 0.966 | S. cerevisiae deletion strains, locus YNL128W, strain TEP1, active compounds read low 0.944 | S. cerevisiae deletion strains, locus YNL183C, strain NPR1, active compounds read low 1 | S. cerevisiae deletion strains, locus YNL209W, strain ssb2, active compounds read low 0.97 | S. cerevisiae deletion strains, locus YNL233W, strain BNI4, active compounds read low 0.945 | S. cerevisiae deletion strains, locus YNL248C, strain rpa49, active compounds read low 0.95 | S. cerevisiae deletion strains, locus YNL271C, strain bni1, active compounds read low 0.926 | S. cerevisiae deletion strains, locus YNL298W, strain CLA4, active compounds read low 0.986 | S. cerevisiae deletion strains, locus YNL307C, strain MCK1, active compounds read low 0.955 | S. cerevisiae deletion strains, locus YNL322C, strain KRE1 (second series), active compounds read low 0.969 | S. cerevisiae deletion strains, locus YNL322C, strain KRE1, active compounds read low 0.962 | S. cerevisiae deletion strains, locus YNR049C, strain mso1, active compounds read low 0.962 | S. cerevisiae deletion strains, locus YNR052C, strain pop2, active compounds read low 0.969 | S. cerevisiae deletion strains, locus YOL006C, strain TOP1, active compounds read low 1.23 | S. cerevisiae deletion strains, locus YOL012C, strain htz1 0.65 | S. cerevisiae deletion strains, locus YOL147C, strain pex11, active compounds read low 0.963 | S. cerevisiae deletion strains, locus YOR001W, strain rrp6, active compounds read low 0.982 | S. cerevisiae deletion strains, locus YOR061W, strain CKA2, active compounds read low 0.965 | S. cerevisiae deletion strains, locus YOR069W, strain VPS5, active compounds read low 0.955 | S. cerevisiae deletion strains, locus YOR070C, strain gyp1, active compounds read low 0.981 | S. cerevisiae deletion strains, locus YOR080W, strain dia2, active compounds read low 0.959 | S. cerevisiae deletion strains, locus YOR083W, strain WHI5, active compounds read low 0.934 | S. cerevisiae deletion strains, locus YOR106W, strain vam3, active compounds read low 0.882 | S. cerevisiae deletion strains, locus YOR136W, strain idh2, active compounds read low 0.963 | S. cerevisiae deletion strains, locus YOR144C, strain elg1, active compounds read low 0.971 | S. cerevisiae deletion strains, locus YOR184W, strain ser1, active compounds read low 1.08 | S. cerevisiae deletion strains, locus YOR231W, strain MKK1, active compounds read low 1.07 | S. cerevisiae deletion strains, locus YOR265W, strain rbl2, active compounds read low 0.955 | S. cerevisiae deletion strains, locus YOR270C, strain vph1, active compounds read low 0.924 | S. cerevisiae deletion strains, locus YOR290C, strain snf2, active compounds read low 0.902 | S. cerevisiae deletion strains, locus YOR316C, strain cot1, active compounds read low 0.95 | S. cerevisiae deletion strains, locus YPL051W, strain arl3, active compounds read low 0.937 | S. cerevisiae deletion strains, locus YPL055C, strain LGE1, active compounds read low 1.01 | S. cerevisiae deletion strains, locus YPL078C, strain atp4, active compounds read low 0.916 | S. cerevisiae deletion strains, locus YPL240C, strain hsp82, active compounds read low 0.963 | S. cerevisiae deletion strains, locus YPL256C, strain CLN2, active compounds read low 1.03 | S. cerevisiae deletion strains, locus YPR119W, strain clb2, active compounds read low 0.946 | S. cerevisiae deletion strains, locus YPR163C, strain tif3, active compounds read low 0.98 | S. cerevisiae deletion strains, locus YPR167C, strain met16, active compounds read low 0.959 | S. cerevisiae deletion strains, strain wtn01, active compounds read low 1.02 | S. cerevisiae strains, strain wild type, active compounds read low 0.98
active: S. cerevisiae deletion strains, locus YLR371W, strain rom2, active compounds read low 0.849 | S. cerevisiae deletion strains, locus YNL071W, strain lat1, active compounds read low 0.866 | S. cerevisiae deletion strains, locus YNL250W, strain rad50, active compounds read low 0.898 | S. cerevisiae deletion strains, locus YPL106C, strain sse1, active compounds read low 0.847 | S. cerevisiae deletion strains, locus YPR141C, strain kar3, active compounds read low 0.914
